In the library only some 7.6% were active in any assay of this set; here they are far more common.
KCNH2 3.1 inh = inhibitors of human KCNH2 3.1 potassium channel isoform. U2OS KCNH2 3.1, thallium flux FluxOr; active compounds read low. activity change, % (tested at about 1.8 µM). AID 720553. actives 0.95% (n = 340,000);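 active = maximum activity change below -70%; inconclusive = maximum activity change from -70% to -50%; inactive = maximum activity change above -50%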;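 also: thallium influx rate constant from kinetic fluorescence after stimulation buffer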
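Measured as rate of thallium-driven FluxOr signal in transduced U2OS cells carrying the 3.1 channel, read kinetically for 2 min upon stimulation; values are rate constants scaled to DMSO control wells.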
KB-3-1 cytotox = KB-3-1 parental cell cytotoxicity; KB-3-1 viability, CellTiter-Glo ATP luminescence, 72 h; Potency, µM (top dose mostly 46.1 µM), usual class: cytotoxic; actives 1.4% (n = 400,000); also: nearly all actives have a fitted effect of over 60% in size
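Parental KB-3-1 viability, qHTS format: 72 h compound exposure, 37 °C; CellTiter-Glo; media-only wells and DMSO plates as controls; concentration-effect fits on corrected data.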
KCNH2 WT inh = inhibitors of human wildtype KCNH2 potassium channel. actives 0.37% (n = 340,000). AID 720551. U2OS, BacMam KCNH2, thallium flux FluxOr; active compounds read low. Q12809. activity change, % at 1.84 µM;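 active = maximum activity change below -70%; inconclusive = maximum activity change between -70% and -50%; inactive = maximum activity change above -50%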
Target sequence (Q12809 whole entry, looked up): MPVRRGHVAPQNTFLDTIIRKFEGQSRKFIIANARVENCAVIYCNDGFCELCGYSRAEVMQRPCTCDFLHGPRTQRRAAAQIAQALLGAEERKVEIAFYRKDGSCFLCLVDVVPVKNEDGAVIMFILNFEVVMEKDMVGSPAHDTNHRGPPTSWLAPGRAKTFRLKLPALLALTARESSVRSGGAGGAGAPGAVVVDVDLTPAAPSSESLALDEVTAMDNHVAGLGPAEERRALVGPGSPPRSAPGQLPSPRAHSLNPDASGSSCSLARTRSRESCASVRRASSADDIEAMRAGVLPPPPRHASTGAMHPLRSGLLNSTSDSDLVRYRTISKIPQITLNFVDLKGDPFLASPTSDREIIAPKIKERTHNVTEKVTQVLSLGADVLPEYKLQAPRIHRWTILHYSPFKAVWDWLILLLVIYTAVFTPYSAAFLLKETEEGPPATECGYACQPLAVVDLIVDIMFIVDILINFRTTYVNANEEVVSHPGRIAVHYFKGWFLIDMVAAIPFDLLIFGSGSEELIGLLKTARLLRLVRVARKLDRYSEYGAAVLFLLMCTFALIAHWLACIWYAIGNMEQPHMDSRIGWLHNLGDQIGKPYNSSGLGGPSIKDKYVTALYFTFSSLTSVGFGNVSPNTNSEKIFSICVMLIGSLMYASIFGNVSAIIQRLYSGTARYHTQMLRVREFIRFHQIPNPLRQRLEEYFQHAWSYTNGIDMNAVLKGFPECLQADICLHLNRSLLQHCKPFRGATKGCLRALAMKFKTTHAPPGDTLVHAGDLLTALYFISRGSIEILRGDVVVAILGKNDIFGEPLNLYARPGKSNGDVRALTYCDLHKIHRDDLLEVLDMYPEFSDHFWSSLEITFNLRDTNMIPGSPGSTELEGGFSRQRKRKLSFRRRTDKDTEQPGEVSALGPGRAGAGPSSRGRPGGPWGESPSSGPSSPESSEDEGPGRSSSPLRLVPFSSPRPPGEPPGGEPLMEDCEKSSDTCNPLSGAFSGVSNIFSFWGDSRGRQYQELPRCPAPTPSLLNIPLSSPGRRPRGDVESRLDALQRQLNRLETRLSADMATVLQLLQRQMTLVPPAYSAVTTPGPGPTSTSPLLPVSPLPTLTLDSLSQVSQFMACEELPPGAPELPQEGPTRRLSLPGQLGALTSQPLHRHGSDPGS
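U2OS cells transduced with wild-type KCNH2 virus are loaded with FluxOr dye for 45 min, and thallium flux is measured in kinetic reads before and after stimulation buffer. Rate constants are normalized to DMSO controls.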
SW480 rereplic = inducers of DNA re-replication in SW480 colon cancer cells. AID 624297. Potency, µM (titrated, usually from 46.1 µM), actives largely listed as activators. SW480 DNA re-replication, Hoechst DNA content imaging, 48 h. actives 1.8% (n = 340,000); also: nearly all actives have a fitted effect of over 55% in size
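250 cells/well; 23 nL cpd via pin tool; 48 hr, 37 C, 5% CO2; Hoechst 40 min; imager read of total nuclear intensity, ex 405/em 500-530 nm.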
MCF10A rerep = induces DNA re-replication in MCF 10a normal breast cells | AID 624296 | actives 2.9% (n = 350,000) | Potency, µM (titrated, usually from 46.1 µM), usual class: activators | MCF 10A DNA re-replication, Hoechst nuclear intensity, 48 h; also: nearly all actives have a fitted effect of over 50% in size
KB-V1 MDR tox = KB-V1 MDR subline cytotoxicity; AID 1347076; actives 3.4% (n = 400,000); KB-V1 MDR cells viability, CellTiter-Glo, 72 h; Potency, µM (top dose mostly 46.1 µM), hits mostly cytotoxic; also: nearly all actives have a fitted effect of over 60% in size
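Cytotoxicity via CellTiter-Glo luminescence after 72 h compound exposure at 37 degrees C. Cells: drug-selected KB-V1 line, DMEM phenol-red free plus 10% FBS. Compounds tested at multiple concentrations; normalized data fitted to concentration-effect curves.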
Of the large screens only hits and unclear results are named; the others gave an inactive call. Unless noted, calls follow the shape of the dose curve; as a rule, active = well fitted curve in the direction sought with a large enough effect; inconclusive = small, poorly fitted or top-dose-only effect, or another doubt; inactive = no such curve, though single readings can be large; an effect the other way counts as inactive or inconclusive.

Cc1cc(Br)cn2c(Cc3ccsc3)c(-c3ccco3)nc12	none (no result: KCNH2 3.1 inh, KCNH2 WT inh, SW480 rereplic, MCF10A rerep)
COc1ccc(CNc2ccc3c(c2)ncn3-c2ccccc2OC)cc1	SW480 rereplic inconclusive, KB-V1 MDR tox 16µM
CCCOc1ccccc1C1CC(=O)Nc2cc3c(cc21)OCCO3 (stereo not drawn)	KB-3-1 cytotox 1.3µM, SW480 rereplic inconclusive, MCF10A rerep inconclusive, KB-V1 MDR tox 2.6µM
Cc1ccccc1C(=O)NC(CC(C)C)C(=O)NCC(C)(C)N1CCOCC1 (stereo not drawn)	KB-V1 MDR tox 23.1µM
CCCCOc1ccccc1C1CC(=O)Nc2cc(OC)c(OC)cc21 (stereo not drawn)	none (no result: KCNH2 3.1 inh, KCNH2 WT inh, SW480 rereplic, MCF10A rerep)
O=C(NC(=S)N1CCOCC1)c1cn(-c2ccccc2)nc1-c1ccccc1	KB-V1 MDR tox 5.8µM
CC(C(=O)NC(=O)NC1CCCCC1)N1CCN(C(c2ccccc2)c2ccccc2)CC1 (stereo not drawn)	KB-3-1 cytotox inconclusive, KB-V1 MDR tox 9.2µM
CCOc1ccc(-c2cc3c(=O)n(Cc4nc(-c5ccc(OC)cc5OC)oc4C)ccn3n2)cc1Cl	none (no result: KCNH2 3.1 inh, KCNH2 WT inh, SW480 rereplic, MCF10A rerep)
COc1ccc(CN2C(=O)C(C)Nc3ncnc(N4CCN(c5ccccn5)CC4)c32)cc1 (stereo not drawn)	none
COc1cn(-c2ccccc2)nc1C(=O)Nc1ccc(C)cc1	SW480 rereplic inconclusive
CC(=O)Nc1ccc(NC(=O)C2CCC(N3C(=O)C4C5C=CC(C6CC56)C4C3=O)CC2)cc1 (stereo not drawn)	MCF10A rerep 23µM
O=C(Oc1cccc(-n2cnnn2)c1)c1ccccc1Cl	SW480 rereplic inconclusive
Cc1cc(C)n(-c2nc(NCC3CCCO3)c3c4c(sc3n2)COC(C)(C)C4)n1 (stereo not drawn)	KB-3-1 cytotox 16µM, MCF10A rerep inconclusive, KB-V1 MDR tox inconclusive
COC(=O)c1sccc1S(=O)(=O)N(CC(=O)NCc1ccc(F)cc1)c1ccccc1	none (no result: KCNH2 3.1 inh, KCNH2 WT inh, SW480 rereplic, MCF10A rerep)
COc1ccc2c(c1)OC[C@H]1[C@H]2N2C(=O)c3cc(Br)ccc3NC(=O)[C@@]2(C)[C@H]1c1ccccc1	SW480 rereplic inconclusive
O=C(CCN1CCCCO1)N1CCCC(Nc2cccc(F)c2)C1 (stereo not drawn)	none
CCn1ccc(C(=O)NC2CCCC2)n1	none
Clc1ccc(CN2C3=NCCCN3c3ccccc32)cc1Cl	KCNH2 3.1 inh -104, KB-3-1 cytotox inconclusive, KCNH2 WT inh -85, MCF10A rerep 16µM, KB-V1 MDR tox inconclusive
COc1ccc(CCNc2cn[nH]c(=O)c2Cl)cc1OC	none
COc1cc(S(=O)(=O)N2CCC(O)(c3cccc(C(F)(F)F)c3)CC2)ccc1-n1cnnn1	SW480 rereplic inconclusive, MCF10A rerep 7.3µM, KB-V1 MDR tox inconclusive
CC(C)c1ccccc1OCC(=O)NCC(c1cccs1)N1CCOCC1 (stereo not drawn)	KB-V1 MDR tox 18µM
CCOC(=O)N1CCC(Nc2cccc(SC)c2)CC1	KCNH2 3.1 inh -70.7
CC(C)N(Cc1cc2ccccc2[nH]c1=O)C(=O)c1ccco1	none
O=C1NN(c2ccccc2)C(=O)/C1=C/c1ccc(Sc2ccc(Cl)cc2)o1	MCF10A rerep 4.6µM
CCOc1ccc(C(=O)NCC(=O)N2CC=C(c3ccccc3)CC2)cc1OCC	none
O=C(NCc1cccnc1)c1ccc(COc2ccc3c(c2)CCC3)o1	MCF10A rerep inconclusive, KB-V1 MDR tox 18.4µM
COc1ccc(-c2nc3c(c(=O)[nH]c(=O)n3Cc3ccccc3)n2C)cc1	none
CC(=O)n1cc([C@@H]2C=C(C(=O)O)O[C@H](OCc3ccc(CO)cc3)C2)c2ccccc21	SW480 rereplic inconclusive, MCF10A rerep inconclusive
CN(C)C(CNC(=O)c1ccco1)c1cccs1 (stereo not drawn)	none
CCOC(=O)c1c(CSc2ccccc2)n(C)c2cc(Br)c(OCC(O)CNC(CO)(CO)CO)cc12 (stereo not drawn)	KB-3-1 cytotox inconclusive, SW480 rereplic inconclusive, MCF10A rerep 21µM
Cc1cc(S(=O)(=O)Nc2ccc(C(=O)NCCCN3CCCC3=O)cc2)ccc1F	none
Cc1cc(NC(=O)c2cccc(S(=O)(=O)N3CCCCCC3)c2)n(-c2ccccn2)n1	KB-V1 MDR tox inconclusive
COC(CN(C)C(C(=O)NC1CCCCC1)c1ccccc1)OC (stereo not drawn)	KB-V1 MDR tox inconclusive
O=C1CCCc2cc3c(ccc4ccccc43)cc21	MCF10A rerep 18µM
Cc1ccc(-c2[nH]ncc2/C=N/n2c(COc3ccccc3)nc3ccccc3c2=O)cc1	KB-3-1 cytotox inconclusive, SW480 rereplic inconclusive, MCF10A rerep 18µM, KB-V1 MDR tox inconclusive
COc1ccc(-n2ncc3c(SCC(=O)N4CCN(c5ccccc5OC)CC4)ncnc32)cc1	MCF10A rerep inconclusive, KB-V1 MDR tox 9.2µM
COC(=O)c1cc(S(=O)(=O)Nc2cccc(-c3ccno3)c2)c[nH]1	none (no result: SW480 rereplic, MCF10A rerep)
COc1ccc(S(=O)(=O)N2CCCCC2c2cc(C(=O)Nc3ccc(OC)cc3C)no2)cc1 (stereo not drawn)	KB-3-1 cytotox 18µM (no result: KCNH2 3.1 inh, KCNH2 WT inh, SW480 rereplic, MCF10A rerep)
O=C(C1CCN(Cc2ccc(F)cc2)CC1)N(CCO)Cc1ccccc1	none
Oc1ccc(Nc2nc3ccccc3nc2Nc2ccc(O)cc2)cc1	SW480 rereplic 4.6µM, MCF10A rerep 1.5µM, KB-V1 MDR tox inconclusive
Cc1ccc(-c2cc(-c3ccccc3)c3c(N)c(S(C)(=O)=O)sc3n2)cc1	KB-3-1 cytotox inconclusive, SW480 rereplic 12µM, MCF10A rerep inconclusive, KB-V1 MDR tox inconclusive
Cc1cc(C(=O)COc2ccccc2C(N)=O)c(C)n1CC1CCCO1 (stereo not drawn)	KB-V1 MDR tox 4.6µM
COc1ccccc1CN1CCC(CNC(=O)c2cnn(-c3ccc(C)c(C)c3)c2C2CCN(C(=O)OC(C)(C)C)CC2)CC1	none (no result: KCNH2 3.1 inh, KCNH2 WT inh, SW480 rereplic, MCF10A rerep)
C=CC(=O)Nc1cccc(Oc2ccnc3[nH]ccc23)c1	KB-3-1 cytotox inconclusive, SW480 rereplic inconclusive, MCF10A rerep inconclusive
O=C(O)c1ccccc1Nc1ccc([N+](=O)[O-])cc1	KB-3-1 cytotox 9.2µM, KB-V1 MDR tox inconclusive
COc1ccc2c(c1)[C@H]1[C@H](CO2)[C@H](c2ccccc2)[C@]2(C)C(=O)Nc3ccc(Br)cc3C(=O)N12	KCNH2 3.1 inh -86, SW480 rereplic inconclusive
NC(=O)c1ccc(N=Cc2ccc([N+](=O)[O-])s2)cc1	KB-3-1 cytotox inconclusive, SW480 rereplic 3.3µM, MCF10A rerep 15µM, KB-V1 MDR tox inconclusive
CCc1ccc(NC(=O)CSc2nc(=O)n(Cc3cccnc3)c3c2CCC3)cc1	none (no result: KCNH2 3.1 inh, KCNH2 WT inh, SW480 rereplic, MCF10A rerep)
CCCOc1ccc(C(=O)N2CCN(c3ccc(NC(=O)CC)cc3Cl)CC2)cc1	KCNH2 3.1 inh -86, MCF10A rerep inconclusive

High-throughput results (PubChem BioAssay)
